# Laboratory results published in PubChem BioAssay AID1508601 (ICCB-Longwood Screening Facility, Harvard Medical School, 2020).
# Screen size: about 5,700 compounds; about 85 (1%) were called active. Cut-off read from the data, not from the text of the source: active = p53-positive nuclei above about 36% (passing the limit was not always enough); inactive = the rest. The full list was thinned out, with actives kept by preference. Peptide text beside a SMILES is read from it. * marks the point of attachment. Cbz = O=C(OCc1ccccc1)*
# Key:
# [1] = nuclear p53 accumulation, HPV+ cells – imaging, p53-positive nuclei imaging, 24 h, 48 h (AID 1508601); details: 24/48 h
# [2] = target: Cellular tumor antigen p53 (Homo sapiens) (UniProt P04637); test: as above; details: 24/48 h, stronger effect = higher value
# [3] = measured here: cell number at 24 h, Library stock concentration: 80 uM
# [4] = measured here: cell number at 24 h, Library stock concentration: 400 uM
# [5] = measured here: cell number at 24 h, Library stock concentration: 2 mM
# [6] = measured here: cell number at 24 h, Library stock concentration: 10 mM
# [7] = measured here: cell number at 24 h, concentration not given here
# [8] = measured here: cell number at 48 h, Library stock concentration: 80 uM
# [9] = measured here: cell number at 48 h, Library stock concentration: 400 uM
# [10] = measured here: cell number at 48 h, Library stock concentration: 2 mM
# [11] = measured here: cell number at 48 h, Library stock concentration: 10 mM
# [12] = measured here: cell number at 48 h, concentration not given here
# [13] = Library stock concentration: 80 uM
# [14] = Library stock concentration: 400 uM
# [15] = Library stock concentration: 2 mM
# [16] = Library stock concentration: 10 mM
# [17] = measured here: p53 positive nuclei at 24 h, Library stock concentration: 80 uM
# [18] = measured here: p53 positive nuclei at 24 h, Library stock concentration: 400 uM
# [19] = measured here: p53 positive nuclei at 24 h, Library stock concentration: 2 mM
# [20] = measured here: p53 positive nuclei at 24 h, Library stock concentration: 10 mM
# [21] = measured here: p53 positive nuclei at 24 h, concentration not given here
# [22] = measured here: cell number at 24 h, Library stock concentration: 3.33 mM
# [23] = measured here: cell number at 48 h, Library stock concentration: 3.33 mM
# [24] = Library stock concentration: 3.33 mM
# [25] = measured here: p53 positive nuclei at 24 h, Library stock concentration: 3.33 mM
# Sequence of Cellular tumor antigen p53 (Homo sapiens) (P04637 whole entry, looked up): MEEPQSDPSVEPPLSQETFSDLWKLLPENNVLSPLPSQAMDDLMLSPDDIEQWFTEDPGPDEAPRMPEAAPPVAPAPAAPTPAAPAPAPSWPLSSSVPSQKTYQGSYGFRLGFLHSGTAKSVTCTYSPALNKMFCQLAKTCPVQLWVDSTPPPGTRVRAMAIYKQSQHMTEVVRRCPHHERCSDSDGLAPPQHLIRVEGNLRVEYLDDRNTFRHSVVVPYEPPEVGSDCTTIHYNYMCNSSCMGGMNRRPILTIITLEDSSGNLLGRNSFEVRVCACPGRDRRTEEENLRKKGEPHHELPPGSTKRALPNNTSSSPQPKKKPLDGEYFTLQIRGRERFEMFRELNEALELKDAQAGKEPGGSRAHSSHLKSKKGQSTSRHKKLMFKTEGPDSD
structure (smiles),measurement,setting,value
CCCCc1ccc(N=CNO)c(C)c1,"nuclei count, normalised",[1]; [3],102%
same,"nuclei count, normalised",[1]; [4],87.8%
same,"nuclei count, normalised",[1]; [5],104%
same,"nuclei count, normalised",[1]; [6],97.5%
same,"nuclei count, normalised",[1]; [7],112%
same,"nuclei count, normalised",[1]; [8],102%
same,"nuclei count, normalised",[1]; [9],96.8%
same,"nuclei count, normalised",[1]; [10],107%
same,"nuclei count, normalised",[1]; [11],103%
same,"nuclei count, normalised",[1]; [12],114%
same,"p53-positive nuclei, normalised",[2]; [13],-0.0421% (inactive)
same,"p53-positive nuclei, normalised",[2]; [14],-0.0681% (inactive)
same,"p53-positive nuclei, normalised",[2]; [15],-0.128% (inactive)
same,"p53-positive nuclei, normalised",[2]; [16],-0.158% (inactive)
same,"p53-positive nuclei, normalised",[2]; concentration not given here,-0.0134% (inactive)
same,"p53-positive nuclei, normalised",[2]; [17],-0.116%
same,"p53-positive nuclei, normalised",[2]; [18],0.0745%
same,"p53-positive nuclei, normalised",[2]; [19],0.0465%
same,"p53-positive nuclei, normalised",[2]; [20],0.123%
same,"p53-positive nuclei, normalised",[2]; [21],-0.0878%
O=C(Nc1ccccc1Br)NC1CCN(c2ccc(C(F)(F)F)cn2)C1 (stereo not given),"nuclei count, normalised",[1]; [22],102%
same,"nuclei count, normalised",[1]; [23],96.3%
same,"p53-positive nuclei, normalised",[2]; [24],-0.163% (inactive)
same,"p53-positive nuclei, normalised",[2]; [25],-0.314%
CCCCC/C=C\C/C=C\C/C=C\C/C=C\CCCC(=O)C(F)(F)F,"nuclei count, normalised",[1]; [7],108%
same,"nuclei count, normalised",[1]; [12],109%
same,"p53-positive nuclei, normalised",[2]; concentration not given here,-0.148% (inactive)
same,"p53-positive nuclei, normalised",[2]; [21],-0.0854%
Nc1ncn([C@@H]2O[C@@H](CO)[C@H](O)[C@@H]2O)c(=O)n1,"nuclei count, normalised",[1]; [3],122%
same,"nuclei count, normalised",[1]; [4],116%
same,"nuclei count, normalised",[1]; [5],110%
same,"nuclei count, normalised",[1]; [6],65.9%
same,"nuclei count, normalised",[1]; [8],122%
same,"nuclei count, normalised",[1]; [9],116%
same,"nuclei count, normalised",[1]; [10],111%
same,"nuclei count, normalised",[1]; [11],63.4%
same,"p53-positive nuclei, normalised",[2]; [13],-0.241% (inactive)
same,"p53-positive nuclei, normalised",[2]; [14],-0.762% (inactive)
same,"p53-positive nuclei, normalised",[2]; [15],-0.515% (inactive)
same,"p53-positive nuclei, normalised",[2]; [16],0.325% (inactive)
same,"p53-positive nuclei, normalised",[2]; [17],1.31%
same,"p53-positive nuclei, normalised",[2]; [18],-0.12%
same,"p53-positive nuclei, normalised",[2]; [19],0.0304%
same,"p53-positive nuclei, normalised",[2]; [20],0.106%
CC(=O)NC(CC(C)C)C(=O)NC(CC(C)C)C(=O)NC(C=O)CCCN=C(N)N (stereo not given),"nuclei count, normalised",[1]; [3],88.7%
same,"nuclei count, normalised",[1]; [4],87.3%
same,"nuclei count, normalised",[1]; [5],62.5%
same,"nuclei count, normalised",[1]; [6],67.4%
same,"nuclei count, normalised",[1]; [8],91.5%
same,"nuclei count, normalised",[1]; [9],90.5%
same,"nuclei count, normalised",[1]; [10],69%
same,"nuclei count, normalised",[1]; [11],72.9%
same,"p53-positive nuclei, normalised",[2]; [13],0.011% (inactive)
same,"p53-positive nuclei, normalised",[2]; [14],-0.0354% (inactive)
same,"p53-positive nuclei, normalised",[2]; [15],-0.0908% (inactive)
same,"p53-positive nuclei, normalised",[2]; [16],-0.0909% (inactive)
same,"p53-positive nuclei, normalised",[2]; [17],-0.0474%
same,"p53-positive nuclei, normalised",[2]; [18],-0.0442%
same,"p53-positive nuclei, normalised",[2]; [19],0.0943%
same,"p53-positive nuclei, normalised",[2]; [20],-0.12%
CC(C)CC(C=O)NC(=O)C(CC(C)C)NC(=O)C(CC(C)C)NC(=O)OCc1ccccc1 (stereo not drawn) (Cbz-Leu-Leu-Leu-aldehyde; configuration not given here),"nuclei count, normalised","[1]; measured here: cell number at 24 h, Library stock concentration: 46 uM",112%
same,"nuclei count, normalised","[1]; measured here: cell number at 24 h, Library stock concentration: 278 uM",112%
same,"nuclei count, normalised","[1]; measured here: cell number at 24 h, Library stock concentration: 1.67 mM",62%
same,"nuclei count, normalised",[1]; [22],46.1%
same,"nuclei count, normalised",[1]; [6],59.9%
same,"nuclei count, normalised","[1]; measured here: cell number at 48 h, Library stock concentration: 46 uM",111%
same,"nuclei count, normalised","[1]; measured here: cell number at 48 h, Library stock concentration: 278 uM",104%
same,"nuclei count, normalised","[1]; measured here: cell number at 48 h, Library stock concentration: 1.67 mM",46.9%
same,"nuclei count, normalised",[1]; [23],38.7%
same,"nuclei count, normalised",[1]; [11],46.7%
same,"p53-positive nuclei, normalised",[2]; Library stock concentration: 46 uM,-0.152% (inactive)
same,"p53-positive nuclei, normalised",[2]; Library stock concentration: 278 uM,0.0393% (inactive)
same,"p53-positive nuclei, normalised",[2]; Library stock concentration: 1.67 mM,92% (active)
same,"p53-positive nuclei, normalised",[2]; [24],92% (active)
same,"p53-positive nuclei, normalised",[2]; [16],106% (active)
same,"p53-positive nuclei, normalised","[2]; measured here: p53 positive nuclei at 24 h, Library stock concentration: 46 uM",0.0832%
same,"p53-positive nuclei, normalised","[2]; measured here: p53 positive nuclei at 24 h, Library stock concentration: 278 uM",-0.0262%
same,"p53-positive nuclei, normalised","[2]; measured here: p53 positive nuclei at 24 h, Library stock concentration: 1.67 mM",44.6%
same,"p53-positive nuclei, normalised",[2]; [25],87.5%
same,"p53-positive nuclei, normalised",[2]; [20],135%
CC(NC(=O)C(Cc1ccccc1)NC(=O)OCc1ccccc1)C(=O)CF (stereo not given),"nuclei count, normalised",[1]; [22],108%
same,"nuclei count, normalised",[1]; [23],101%
same,"p53-positive nuclei, normalised",[2]; [24],-0.054% (inactive)
same,"p53-positive nuclei, normalised",[2]; [25],-0.116%
C=CC(=O)N1CCc2ccc(-n3c(=O)ccc4cnc5ccc(-c6cnn(C)c6)cc5c43)cc21,"nuclei count, normalised",[1]; [3],107%
same,"nuclei count, normalised",[1]; [4],102%
same,"nuclei count, normalised",[1]; [5],74.7%
same,"nuclei count, normalised",[1]; [6],48.5%
same,"nuclei count, normalised",[1]; [8],108%
same,"nuclei count, normalised",[1]; [9],102%
same,"nuclei count, normalised",[1]; [10],84.2%
same,"nuclei count, normalised",[1]; [11],37.4%
same,"p53-positive nuclei, normalised",[2]; [13],-0.0335% (inactive)
same,"p53-positive nuclei, normalised",[2]; [14],-0.203% (inactive)
same,"p53-positive nuclei, normalised",[2]; [15],-0.00288% (inactive)
same,"p53-positive nuclei, normalised",[2]; [16],0.846% (inactive)
same,"p53-positive nuclei, normalised",[2]; [17],-0.0563%
same,"p53-positive nuclei, normalised",[2]; [18],-0.129%
same,"p53-positive nuclei, normalised",[2]; [19],-0.129%
same,"p53-positive nuclei, normalised",[2]; [20],0.0284%
